Assay results: the supplement of paper PMC10849652
The full data set covers some 7,900 targets. This sample favours those with a hit. About 0.6% of all pairs of compound and target were hits. A number with no mark means an inactive call.

Columns and labels:
Experiment in all cases: log2 fold change, soluble protein after heating vs DMSO (PISA); higher = thermal stabilisation; K562 cells, 10 uM, 30 min; active = over 0.2 and 3.5 SD of the protein, either way, in both replicates (recomputed)
[1] = compound: COC1=CC=C(C=C1)CN2C=CC3=C2C=C(C=C3)C(=O)NO
Summary of the method: (§1)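 K562 cells (2×10^6 cells/mL) were treated with 10 μM compound for 30 min, and aliquots were heated for 3 min over 48°C-58°C. Pooled aliquots were extracted in PBS with 0.5% NP-40 at 4°C, and the supernatant after 21,000xg for 90 min was measured by TMTpro 16plex LC-MS/MS with channel sums equalised. Reported thermal stability, relative to control samples and from duplicates, is a log2 fold change.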

[2] = compound: CON(C)C(=O)N1N=C(c2cc(F)ccc2F)S[C@@]1(CCCN)c1ccccc1 [filanesib]
Summary of the method: as §1

[3] = compound: CO[C@H]1C[C@@H]2CC[C@@H](C)[C@@](O)(O2)C(=O)C(=O)N2CCCC[C@H]2C(=O)O[C@H]([C@H](C)C[C@@H]2CC[C@H](n3cnnn3)[C@H](OC)C2)CC(=O)[C@H](C)/C=C(\C)[C@@H](O)[C@@H](OC)C(=O)[C@H](C)C[C@H](C)/C=C/C=C/C=C/1C [zotarolimus]
Summary of the method: as §1

[4] = compound: COc1cc(C(=O)O)ccc1NC(=O)[C@@H]1N[C@@H](CC(C)(C)C)[C@](C#N)(c2ccc(Cl)cc2F)[C@H]1c1cccc(Cl)c1F [idasanutlin]
Summary of the method: as §1

[5] = compound: COc1cc(Nc2ncc3c(n2)-c2ccc(Cl)cc2C(c2c(F)cccc2OC)=NC3)ccc1C(=O)O [alisertib]
Summary of the method: as §1

[6] = compound: COc1cc2nc(-c3cc(F)ccc3O)nc(N[C@@H]3CNC[C@H]3C(C)(C)O)c2cc1OC
Summary of the method: as §1

[7] = compound: COc1cc2ncnc(Nc3ccc(F)c(Cl)c3)c2cc1OCCCN1CCOCC1 [gefitinib]
Summary of the method: as §1

[8] = compound: COc1cccc2cc(-c3nc([C@H]4CC[C@H](C(=O)O)CC4)n4ncnc(N)c34)[nH]c12
Summary of the method: as §1

[9] = compound: CS(=O)(=O)CCNCc1ccc(-c2ccc3ncnc(Nc4ccc(OCc5cccc(F)c5)c(Cl)c4)c3c2)o1 [lapatinib]
Summary of the method: as §1

[10] = compound: CS(=O)(=O)N1CCN(Cc2cc3nc(-c4cccc5[nH]ncc45)nc(N4CCOCC4)c3s2)CC1 [pictilisib]
Summary of the method: as §1

Sequence of UniProt Q9NXX6 (Q9NXX6 whole entry, looked up): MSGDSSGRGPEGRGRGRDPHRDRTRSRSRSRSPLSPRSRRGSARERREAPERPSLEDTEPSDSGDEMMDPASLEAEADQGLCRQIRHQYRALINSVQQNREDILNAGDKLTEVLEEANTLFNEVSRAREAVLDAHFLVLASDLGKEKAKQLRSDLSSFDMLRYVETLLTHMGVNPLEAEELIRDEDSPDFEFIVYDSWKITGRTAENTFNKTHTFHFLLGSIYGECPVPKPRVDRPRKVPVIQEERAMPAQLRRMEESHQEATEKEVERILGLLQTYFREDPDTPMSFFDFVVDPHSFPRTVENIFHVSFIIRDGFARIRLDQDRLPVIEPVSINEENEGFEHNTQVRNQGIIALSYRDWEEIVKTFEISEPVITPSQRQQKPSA
Sequence of UniProt Q8NCE2 (Q8NCE2 whole entry, looked up): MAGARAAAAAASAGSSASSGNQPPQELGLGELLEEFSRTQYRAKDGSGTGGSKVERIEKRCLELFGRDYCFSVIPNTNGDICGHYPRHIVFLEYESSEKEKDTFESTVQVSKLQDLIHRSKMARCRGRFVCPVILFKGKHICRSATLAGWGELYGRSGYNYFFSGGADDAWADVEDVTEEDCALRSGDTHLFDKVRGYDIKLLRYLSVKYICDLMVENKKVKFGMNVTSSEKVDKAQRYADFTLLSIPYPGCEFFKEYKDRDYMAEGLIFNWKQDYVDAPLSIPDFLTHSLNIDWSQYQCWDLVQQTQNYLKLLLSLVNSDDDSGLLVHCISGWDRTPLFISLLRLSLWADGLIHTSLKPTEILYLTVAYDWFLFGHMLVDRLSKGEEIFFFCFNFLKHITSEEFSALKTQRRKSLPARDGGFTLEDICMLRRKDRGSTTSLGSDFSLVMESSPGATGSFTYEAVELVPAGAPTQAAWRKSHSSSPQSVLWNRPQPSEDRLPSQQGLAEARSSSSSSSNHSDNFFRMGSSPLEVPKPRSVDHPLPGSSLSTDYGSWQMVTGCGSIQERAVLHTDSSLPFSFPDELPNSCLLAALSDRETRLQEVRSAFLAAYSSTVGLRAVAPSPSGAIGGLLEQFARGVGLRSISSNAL
Sequence of UniProt O60934 (O60934 whole entry, looked up): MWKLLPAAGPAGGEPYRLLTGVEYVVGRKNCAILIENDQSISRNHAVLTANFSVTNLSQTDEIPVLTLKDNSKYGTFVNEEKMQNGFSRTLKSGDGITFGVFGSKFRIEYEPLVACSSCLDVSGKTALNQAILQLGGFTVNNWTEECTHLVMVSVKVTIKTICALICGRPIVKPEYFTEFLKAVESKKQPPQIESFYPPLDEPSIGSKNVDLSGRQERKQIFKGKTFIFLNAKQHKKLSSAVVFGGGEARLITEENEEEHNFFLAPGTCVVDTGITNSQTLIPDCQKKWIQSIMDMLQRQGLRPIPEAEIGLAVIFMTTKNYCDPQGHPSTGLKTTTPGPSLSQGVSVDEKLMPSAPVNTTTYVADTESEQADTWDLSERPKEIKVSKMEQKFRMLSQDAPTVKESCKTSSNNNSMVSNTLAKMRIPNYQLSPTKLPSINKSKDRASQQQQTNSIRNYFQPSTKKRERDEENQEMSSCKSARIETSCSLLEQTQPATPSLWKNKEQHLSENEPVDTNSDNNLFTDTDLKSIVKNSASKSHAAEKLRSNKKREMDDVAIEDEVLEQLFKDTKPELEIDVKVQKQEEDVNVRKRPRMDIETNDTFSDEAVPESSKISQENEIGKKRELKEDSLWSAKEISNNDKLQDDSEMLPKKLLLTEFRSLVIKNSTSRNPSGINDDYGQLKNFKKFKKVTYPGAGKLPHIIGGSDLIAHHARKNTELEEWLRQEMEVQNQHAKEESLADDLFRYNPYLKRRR
Sequence of UniProt Q96PU5 (Q96PU5 whole entry, looked up): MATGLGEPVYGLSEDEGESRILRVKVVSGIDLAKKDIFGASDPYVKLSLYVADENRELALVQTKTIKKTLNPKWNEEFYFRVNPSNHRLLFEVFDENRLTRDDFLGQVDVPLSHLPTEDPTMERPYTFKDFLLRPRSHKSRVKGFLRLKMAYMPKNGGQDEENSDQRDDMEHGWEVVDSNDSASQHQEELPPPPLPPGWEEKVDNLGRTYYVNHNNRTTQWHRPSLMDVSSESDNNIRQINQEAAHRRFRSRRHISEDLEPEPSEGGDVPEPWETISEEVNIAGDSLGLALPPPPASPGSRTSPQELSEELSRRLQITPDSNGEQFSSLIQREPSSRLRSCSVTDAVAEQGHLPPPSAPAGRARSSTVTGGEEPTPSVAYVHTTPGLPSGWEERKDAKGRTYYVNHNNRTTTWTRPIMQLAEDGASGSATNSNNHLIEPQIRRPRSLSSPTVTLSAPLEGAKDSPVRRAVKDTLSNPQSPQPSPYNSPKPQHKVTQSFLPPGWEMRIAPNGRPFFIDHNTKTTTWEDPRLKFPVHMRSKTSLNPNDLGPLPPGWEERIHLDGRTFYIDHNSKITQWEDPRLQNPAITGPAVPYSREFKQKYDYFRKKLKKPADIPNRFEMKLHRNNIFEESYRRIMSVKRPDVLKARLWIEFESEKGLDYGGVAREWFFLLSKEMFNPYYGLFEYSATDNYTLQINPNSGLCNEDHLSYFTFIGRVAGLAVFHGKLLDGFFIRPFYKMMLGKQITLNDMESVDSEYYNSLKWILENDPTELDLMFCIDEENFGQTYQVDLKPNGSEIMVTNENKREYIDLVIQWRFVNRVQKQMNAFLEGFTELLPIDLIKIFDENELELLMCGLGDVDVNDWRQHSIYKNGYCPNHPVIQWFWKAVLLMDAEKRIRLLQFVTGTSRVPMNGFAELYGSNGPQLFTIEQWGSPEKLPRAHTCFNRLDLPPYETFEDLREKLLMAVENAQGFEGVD
Sequence of UniProt P49321 (P49321 whole entry, looked up): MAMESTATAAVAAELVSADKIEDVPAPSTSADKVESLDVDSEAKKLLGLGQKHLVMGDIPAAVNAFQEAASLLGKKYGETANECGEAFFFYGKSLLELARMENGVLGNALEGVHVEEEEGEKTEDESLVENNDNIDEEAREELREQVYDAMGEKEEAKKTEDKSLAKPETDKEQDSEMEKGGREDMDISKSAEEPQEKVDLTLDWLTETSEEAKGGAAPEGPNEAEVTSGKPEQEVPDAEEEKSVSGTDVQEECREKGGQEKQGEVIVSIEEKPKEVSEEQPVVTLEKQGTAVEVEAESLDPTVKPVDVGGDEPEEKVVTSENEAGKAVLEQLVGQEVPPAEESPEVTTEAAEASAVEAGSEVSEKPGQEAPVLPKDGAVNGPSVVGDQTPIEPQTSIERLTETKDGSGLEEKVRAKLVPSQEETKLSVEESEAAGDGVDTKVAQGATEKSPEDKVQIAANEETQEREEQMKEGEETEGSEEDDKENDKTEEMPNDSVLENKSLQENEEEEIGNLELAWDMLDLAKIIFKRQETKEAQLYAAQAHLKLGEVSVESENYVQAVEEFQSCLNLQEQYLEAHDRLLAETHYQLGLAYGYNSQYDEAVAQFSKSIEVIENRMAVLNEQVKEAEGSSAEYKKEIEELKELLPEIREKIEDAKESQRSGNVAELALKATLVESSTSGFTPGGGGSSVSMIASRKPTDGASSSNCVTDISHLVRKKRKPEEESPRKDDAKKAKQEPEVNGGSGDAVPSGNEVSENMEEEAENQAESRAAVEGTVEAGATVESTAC
Sequence of UniProt O00567 (O00567 whole entry, looked up): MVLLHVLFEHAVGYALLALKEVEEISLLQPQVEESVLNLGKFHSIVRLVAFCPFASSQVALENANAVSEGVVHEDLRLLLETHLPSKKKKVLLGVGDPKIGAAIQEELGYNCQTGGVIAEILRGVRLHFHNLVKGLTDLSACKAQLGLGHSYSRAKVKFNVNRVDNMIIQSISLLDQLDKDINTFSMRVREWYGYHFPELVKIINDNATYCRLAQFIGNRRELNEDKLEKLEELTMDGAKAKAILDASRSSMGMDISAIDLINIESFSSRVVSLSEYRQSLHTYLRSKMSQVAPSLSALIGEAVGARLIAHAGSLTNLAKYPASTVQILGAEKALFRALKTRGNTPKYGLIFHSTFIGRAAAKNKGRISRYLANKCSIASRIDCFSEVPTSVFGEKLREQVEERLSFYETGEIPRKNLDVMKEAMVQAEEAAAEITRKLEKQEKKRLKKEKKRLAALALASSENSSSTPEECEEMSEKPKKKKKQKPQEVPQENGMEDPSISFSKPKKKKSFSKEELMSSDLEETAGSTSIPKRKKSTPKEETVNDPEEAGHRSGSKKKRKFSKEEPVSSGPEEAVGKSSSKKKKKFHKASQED
Sequence of UniProt P68402 (P68402 whole entry, looked up): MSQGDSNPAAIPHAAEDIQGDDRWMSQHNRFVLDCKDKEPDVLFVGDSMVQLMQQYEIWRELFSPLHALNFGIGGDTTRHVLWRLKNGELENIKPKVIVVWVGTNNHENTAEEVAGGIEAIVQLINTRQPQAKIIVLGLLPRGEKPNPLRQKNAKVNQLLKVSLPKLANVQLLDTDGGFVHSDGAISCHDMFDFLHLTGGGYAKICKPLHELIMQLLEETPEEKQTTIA
Sequence of UniProt Q96MF7 (Q96MF7 whole entry, looked up): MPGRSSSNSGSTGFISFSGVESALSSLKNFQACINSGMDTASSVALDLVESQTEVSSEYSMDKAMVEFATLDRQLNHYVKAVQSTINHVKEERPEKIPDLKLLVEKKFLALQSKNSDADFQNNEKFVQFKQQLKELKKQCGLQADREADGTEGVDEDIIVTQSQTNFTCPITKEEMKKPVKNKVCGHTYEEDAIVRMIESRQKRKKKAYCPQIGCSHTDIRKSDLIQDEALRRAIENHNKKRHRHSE
Sequence of UniProt O43181 (O43181 whole entry, looked up): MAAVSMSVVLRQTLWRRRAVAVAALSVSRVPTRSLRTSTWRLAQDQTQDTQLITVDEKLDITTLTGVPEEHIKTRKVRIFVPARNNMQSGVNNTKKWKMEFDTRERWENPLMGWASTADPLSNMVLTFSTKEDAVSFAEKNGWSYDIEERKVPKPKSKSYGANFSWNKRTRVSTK

Target	log2 fold change [1]	log2 fold change [2]	log2 fold change [3]	log2 fold change [4]	log2 fold change [5]	log2 fold change [6]	log2 fold change [7]	log2 fold change [8]	log2 fold change [9]	log2 fold change [10]
NCK1 (UniProt P16333)	0.049	-0.054	0.13	-0.001	-0.127	-0.165	0.002	-0.024	-0.066	–
MYSM1 (UniProt Q5VVJ2)	-0.063	-0.007	–	–	–	–	–	–	–	–
NEK3 (UniProt P51956)	0.058	-0.297	0.217	0.116	0.074	0.07	0.086	-0.196	0.061	0.161
MRPS33 (UniProt Q9Y291)	-0.033	0.002	0.043	-0.167	-0.052	-0.057	0	0.008	0.036	-0.1
NDUFS4 (UniProt O43181)	-0.018	-0.019	-0.022	0.035	-0.074	-0.077	-0.008	0.036	0.029	-0.122
NSMCE4A (UniProt Q9NXX6)	0.033	0.049	0.019	0.017	-0.087	-0.018	0.181	-0.437 (active)	0.034	-0.011
NSMCE2 (UniProt Q96MF7)	-0.029	0.045	0.018	0.027	-0.076	0.018	-0.009	-0.018	0.023	-0.233 (active)
OTUD4 (UniProt Q01804)	-0.122	0.182	0.022	0.063	-0.106	-0.062	0.039	0.013	0.095	-0.025
NMD3 (UniProt Q96D46)	0.004	-0.221	0.008	-0.095	-0.034	0.108	0.007	0.016	0	0.089
MT-ND4 (UniProt P03905)	-0.021	-0.009	-0.069	-0.147	-0.02	-0.088	0.003	0.046	0.013	-0.214
NELFB isoform 2 (UniProt Q8WX92)	0.01	0.046	0.019	-0.026	-0.007	0.085	-0.006	-0.02	-0.029	0.141
NEU1 (UniProt Q99519)	0.153	-0.107	0.001	0.015	-0.123	-0.05	-0.091	-0.073	-0.015	-0.113
NCAPG (UniProt Q9BPX3)	0.079	-0.018	0.054	-0.064	0.03	0.038	0.022	-0.116	0	0.071
MSH6 (UniProt P52701)	0.09	-0.154	0.088	-0.003	0.75	-0.017	0.068	-0.04	0.008	-0.026
NCOA7 (UniProt Q8NI08)	-0.043	-0.046	0.035	-0.034	-0.034	0.043	-0.014	0.014	0.01	-0.045
NOP56 (UniProt O00567)	-0.083	0.605 (active)	0.136	0.345	0.007	0.045	-0.046	-0.078	0.098	0.013

Target	log2 fold change [1]	log2 fold change [2]	log2 fold change [3]	log2 fold change [4]	log2 fold change [5]	log2 fold change [6]	log2 fold change [7]	log2 fold change [8]	log2 fold change [9]	log2 fold change [10]
MORC3 (UniProt Q14149)	0.013	-0.04	0.015	0.021	0.039	0.146	-0.082	0	-0.058	0.196
NUP210 (UniProt Q8TEM1)	-0.099	-0.08	0.002	0.019	-0.045	-0.319 (active)	-0.053	0.045	-0.089	-0.114
NUCKS1 (UniProt Q9H1E3)	-0.035	0.051	-0.031	-0.011	-0.071	0.182	-0.001	0.02	-0.064	-0.011
NA, A0A0B4J2A0	0.084	-0.045	-0.021	-0.016	0.129	-0.029	-0.092	0.023	-0.026	0.05
NBN (UniProt O60934)	-0.039	-0.007	0.039	-0.053	0.057	0.028	0.03	-0.019	0.008	-0.035
NR2C2 isoform 2 (UniProt P49116)	0.026	0.019	0.055	0.041	-0.173	0.028	-0.052	0.084	-0.004	0.019
NEDD4L (UniProt Q96PU5)	-0.027	0.095	0.032	-0.018	-0.114	0.086	-0.031	0.027	-0.025	-0.035
MUL1 (UniProt Q969V5)	-0.044	0.042	-0.064	-0.052	0.069	-0.05	0.017	-0.08	0.006	0.006
MTMR14 (UniProt Q8NCE2)	0.007	0.026	-0.04	0.02	-0.04	0.069	-0.02	0.017	-0.075	0.083
NFATC3 (UniProt Q12968)	0.039	0.056	-0.109	-0.009	0.006	-0.109	0.048	-0.002	0.015	0.086
PAFAH1B2 (UniProt P68402)	0.044	-0.074	0.007	0.082	0.02	-0.071	0.086	0.033	0.029	-0.28
NASP (UniProt P49321)	0.01	-0.009	0.05	-0.021	-0.03	0.029	0.001	-0.023	-0.023	0.007
MRPS25 (UniProt P82663)	0.066	0.029	0.053	-0.185	-0.038	-0.055	0.058	-0.046	0.08	0.063
NEDD4 isoform 4 (UniProt P46934)	0.036	-0.02	0.064	-0.042	0.053	0.027	0.074	-0.029	0.028	-0.017
MLX (UniProt Q9UH92)	-0.054	0.027	-0.009	-0.071	-0.014	0.025	0.022	0.057	-0.099	0.05
